# Measurements reported in PubChem BioAssay (NCI).
# About 83,000 compounds went through this panel and 20% of them were active in at least one assay; those are over-represented in the sample as a whole.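 Single-dose data. Exposure time 48 hours. Values below 10 considered active.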 A number with no mark means an inactive call. Activity calls are given as the source filed them.
# Assays:
# Test in all cases: NCI-60 one-dose screen, 48 h (100 = growth as untreated, 0 = no growth, -100 = all killed)
# Conditions in all cases: 10 µM unless noted
# NCI-H23 lung = system: NCI-H23 lung
# NCI-H226 lung = system: NCI-H226 lung
# NCI-H322M lung = system: NCI-H322M lung
# HOP-62 NSCLC = system: HOP-62 NSCLC
# NCI-H460 lung = system: NCI-H460 lung
# HOP-92 NSCLC = system: HOP-92 NSCLC
# NCI-H522 lung = system: NCI-H522 lung
# A549/ATCC NSCLC = system: A549/ATCC NSCLC
# 786-0 renal = system: 786-0 renal
# COLO 205 colon = system: COLO 205 colon
# DU-145 prostate = system: DU-145 prostate
# K-562 leukemia = system: K-562 leukemia
# MALME-3M melanoma = system: MALME-3M melanoma
# MDA-MB-231 breast = system: MDA-MB-231 breast
# RXF 393 renal = system: RXF 393 renal
# SF-268 CNS = system: SF-268 CNS
# SF-295 CNS = system: SF-295 CNS
# SF-539 CNS = system: SF-539 CNS
# UACC-257 melanoma = system: UACC-257 melanoma
# M14 melanoma = system: M14 melanoma
Structure (SMILES),growth (NCI-H23 lung) [%],growth (NCI-H226 lung),growth (NCI-H322M lung),growth (HOP-62 NSCLC),growth (NCI-H460 lung),growth (HOP-92 NSCLC),growth (NCI-H522 lung),growth (A549/ATCC NSCLC),growth (786-0 renal),growth (COLO 205 colon),growth (DU-145 prostate),growth (K-562 leukemia),growth (MALME-3M melanoma),growth (MDA-MB-231 breast),growth (RXF 393 renal),growth (SF-268 CNS) [%],growth (SF-295 CNS),growth (SF-539 CNS),growth (UACC-257 melanoma),growth (M14 melanoma)
Oc1ccc(/C=C/c2ccc(O)cc2)cc1,62.2,90.8%,58.5%,71.4%,34.5%,73.2%,-0.122% (active),60.7%,24.3%,134%,56.9%,69.5%,58.9%,80.1%,62.8%,42.7,88.1%,-11.4% (active),72.3%,65%
CC(C)(C)n1cc(-c2ccnc(NCCNS(=O)(=O)c3ccc(O)cc3)c2)c(-c2cccc(O)c2)n1,98.6,102%,105%,101%,104%,102%,94.8%,97.3%,103%,91.9%,106%,56.1%,96.9%,111%,108%,94.4,101%,95.3%,99.1%,110%
CN1CCN(CC(=O)Nc2ccc3ncnc(Nc4ccc(Oc5cccc(C(F)(F)F)c5)c(Cl)c4)c3c2)CC1,53.1,81.5%,26.5%,54.1%,-69.4% (active),39.7%,18%,10.2%,-75.8% (active),-39.5% (active),23.9%,-27.3% (active),-77.1% (active),-58.1% (active),-78.6% (active),11.3,-44.7% (active),-84.5% (active),-56.1% (active),-86.5% (active)
N#C/C(=C\c1ccc([N+](=O)[O-])cc1)n1nnc2cc(F)c(F)cc21,34.6,-1.27% (active),72.5%,63.9%,11.7%,9.03% (active),36.9%,64.5%,-58.4% (active),19.9%,14.6%,5.08% (active),33.1%,8.32% (active),-64.7% (active),31,98.1%,-33.7% (active),77.4%,28.4%
C=C(C)[C@@H]1CCC[C@]2(C(=O)O)CC[C@]3(C)[C@@H](CC[C@@H]4[C@@]5(C)C/C(=C/c6ccncc6)C(=O)C(C)(C)[C@@H]5CC[C@]43C)[C@@H]12,20.9,36.1%,26.3%,50.4%,5.65% (active),57.2%,16.6%,16.3%,39.8%,6.51% (active),32.9%,13.7%,72%,12.2%,34.4%,52.1,27.2%,26.3%,57.9%,45.8%
CCOC(=O)C1=C(C)C(Cl)=N/C1=C\c1[nH]c(Cl)c(C)c1C(=O)OCC,98.2,65.1%,100%,96.5%,108%,87.8%,77.5%,78%,97.7%,107%,111%,91%,107%,93%,115%,101,111%,100%,91.4%,87.1%
COc1cc(C(=O)c2c(-c3ccccc3)oc3c(OC)cccc23)cc(OC)c1OC,23.8,8.39% (active),46.2%,30%,3.18% (active),-1.18% (active),13.9%,17%,9.22% (active),-15.7% (active),6.56% (active),12.3%,42.2%,-0.456% (active),-3.42% (active),30.1,2.79% (active),-26.1% (active),71.1%,3.87% (active)
O=C(N/N=C\c1cccc([N+](=O)[O-])c1)N/N=C/c1cccc([N+](=O)[O-])c1,101,92.4%,104%,92.9%,107%,105%,98.9%,100%,111%,119%,116%,99.4%,109%,100%,106%,102,106%,111%,97.4%,113%
CC(=O)OC(c1ccccc1)C1CCOC1=O (stereo not given),93.8,93.6%,106%,99.2%,109%,93.2%,78.1%,99%,94.8%,170%,115%,108%,107%,103%,101%,110,94.6%,101%,102%,99.9%
Cc1ccc(C)c(/C=C2\CN(C(=O)OC(C)(C)C)C/C(=C\c3cc(C)ccc3C)C2=O)c1,49.7,89%,93.9%,93.4%,45.3%,91.3%,46.1%,80.5%,74.5%,30.9%,37.7%,7.09% (active),67.7%,92.1%,91.1%,53.6,55.9%,94.9%,59.4%,20.1%
CN(C)CCCNC(=O)c1cncnc1Nc1ccc(OCc2cccc(F)c2)c(Cl)c1,61.5,89%,4.56% (active),-56% (active),-75.1% (active),24.6%,-60.4% (active),-58% (active),-78.7% (active),-71.3% (active),23.4%,-57.7% (active),-11.7% (active),-43.4% (active),20.5%,34.5,71.9%,-71.2% (active),-63.2% (active),-71.4% (active)
O=[N+]([O-])c1ccc(-c2cn3nc(-c4c[nH]c5ccccc45)sc3n2)cc1,88.1,90.8%,84.9%,94.6%,98%,102%,80.7%,86.9%,103%,108%,110%,84.1%,89.5%,94%,108%,108,102%,105%,95.3%,97%
CNC1=C([N+](=O)[O-])C(c2ccc(OC)cc2)C(C#N)=C(c2cccs2)O1 (stereo not given),103,99.8%,103%,99.6%,109%,125%,102%,102%,110%,111%,113%,105%,98.6%,99.5%,121%,101,101%,100%,106%,103%
Cc1nc2c(=O)nc3s/c(=C\c4ccco4)c(=O)n3c2nc1C,96.8,97%,93.5%,94.8%,101%,85.8%,85.1%,81.2%,97.1%,116%,103%,102%,82.1%,93.8%,112%,100,91.2%,90.3%,96.1%,93.7%
C=C1C(=O)O[C@H]2[C@H]1CC/C(CNC(=O)c1c[nH]c3ccc(F)cc13)=C\CC[C@@]1(C)O[C@@H]21,14.2,25.9%,82.9%,70.6%,85.7%,-42.3% (active),-73.9% (active),46.6%,-59.5% (active),-78.6% (active),-58.5% (active),-19.3% (active),-2.58% (active),11.7%,-84.9% (active),42.8,67.7%,-42.6% (active),-68.4% (active),-26.1% (active)
